This note sets out measurements from PubChem BioAssay AID2216 (Broad Institute, 2009).

What is called inhibition is the drop in the measured response relative to a control, in per cent.

In all, about 300,000 compounds went through this assay and about 3,300 (1.1%) were called active. About 6% were inconclusive and are not listed. This is one part of a sample in which actives are shown more often than they occur.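 Rule for the calls: active = more than half of the replicate wells show a fall in the fluorescence ratio signal beyond about 16% (limit read from the data, passing the limit was not always enough); inconclusive = exactly half of the replicate wells pass the set limit; inactive = fewer than half of replicates pass the limit.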

The assay deals with Ran GTPase (GTP-bound) - importin-beta complex. In words: inhibitors of RanGTP-importin-beta interaction, primary screen, biochemical, FRET, CFP-Ran, YFP-importin-beta, homogeneous (AID 2216).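 Note: 0% = DMSO wells and 100% = Ran loaded with GDP instead of GTP.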 Conditions: cell-free CFP-Ran/YFP-importin-beta FRET ratio; hits give high values; concentration not given here.
Consider `O=C(NCC1(N2CCCCC2)CCCCC1)c1ccc(NS(=O)(=O)c2ccc(F)cc2)cc1`, for which the inhibition was -1.33% (inactive).
The figure for `O=C(CNC(=O)C12CC3CC(CC(C3)C1)C2)OCC(=O)N1CCCCC1` is 9.25% (inactive); for `CCN(CCCNC(=O)CCn1c(=O)[nH]c2ccsc2c1=O)c1ccccc1` it is 8.57% (inactive).
The figure for `COc1ccc(/C=C(\C#N)c2c[nH]c3ccccc23)cc1` is 17.3% (active); for `COC(=O)Cc1[nH]n(-c2nc3ccccc3s2)c(=O)c1C(C)=Nc1ccc(OC)cc1` it is -3.75% (inactive); for `Cc1ccc2nnn(Cc3cccc(C(C)(C)C)c3O)c2c1` it is 9.31% (inactive).
The value for `COc1ccc(CNc2nnnn2C)cc1` was 0.267% (inactive).
For `Cc1cccn2c(=O)c3cc(C(=O)NC4CCCCC4)sc3nc12`, the inhibition is 2% (inactive).
The value for `CC(=O)N/C(=C\c1ccccc1)C(=O)OC(C)C(=O)N(C)c1ccccc1` (stereo not drawn) was 1.82% (inactive).
Take `COC(=O)c1ccc(S(=O)(=O)NCc2ccccc2)n1C`: the inhibition was -3.7% (inactive).
Turning to `CCCCn1c(N)c(N(CCOC)C(=O)c2sc3ccccc3c2Cl)c(=O)[nH]c1=O`, the inhibition is 7.27% (inactive).
The figure for `CN1CCN(c2ccc(NC(=O)c3ccc4c(c3)[nH]c(=O)n4Cc3ccc(F)cc3)cc2)CC1` is 0.81% (inactive); for `O=C(Nc1ccc(Cl)cc1)N1CCc2[nH]c3ccccc3c2C1` it is 29.2% (active); for `Cc1onc(C(=O)Nc2ccc3c(c2)OCO3)c1[N+](=O)[O-]` it is 0.97% (inactive).
The value for `COc1ccc(CCNC(=O)Cn2c(=O)n(CC3CCCO3)c(=O)c3ccccc32)cc1OC` (stereo not drawn) was -2.65% (inactive); that for `COc1cc(/C=C(\C#N)c2nc3ccccc3[nH]2)ccc1O` was -13.2% (inactive); that for `CC(=O)Nc1cc2ccc(OC(C)=O)cc2oc1=O` was 33.6% (active).
For the molecule `Fc1ccccc1COc1cccc2cccnc12`, the inhibition was 1.44% (inactive).
The value for `CCOCCCNc1c(CC)c(C)c(C#N)c2nc3ccccc3n12` was 10.7% (inactive).
The figure for `COc1ccc(C2CC(c3cccs3)=NN2c2nc(C)c(C(C)=O)s2)cc1OC` (stereo not drawn) is 89.5% (active).
The figure for `NC(=O)CSc1nnc(NC(=O)c2ccc3ccccc3c2)s1` is 5.81% (inactive); for `Cc1ccc(N2C(=O)C3CC3C2=O)cc1` (stereo not drawn) it is 1.85% (inactive); for `Cn1nccc1CNC(=O)c1ccnn1C` it is -4.46% (inactive).
On to `O=C(Cc1ccc(Br)cc1)NCCc1ccccc1`, for which the inhibition was 5.4% (inactive).
The figure for `CCN1N=C(c2ccccc2)CCC1=O` is 2.2% (inactive); for `Cc1sc2nc(CSCC(=O)NC3CCCCC3)[nH]c(=O)c2c1C` it is 1.87% (inactive); for `COc1ccc(C(=O)C[n+]2ccc(N)c(C)c2C)cc1` it is 26.2% (active).
For the molecule `Cc1ccc2nc(N3CCN(C(=O)c4ccco4)CC3)sc2c1`, the inhibition was -2.41% (inactive).
Consider `COC(=O)c1ccc(NCC(=O)c2ccccc2)cc1`, for which the inhibition is 1.3% (inactive).
The figure for `CCCCN(CCCC)CC(O)Cn1c2ccccc2c(=O)c2ccccc21` (stereo not drawn) is 114% (active); for `O=C(c1cn2ccccc2n1)N1CCc2c([nH]c3ccccc23)C1c1ccccn1` (stereo not drawn) it is 3.68% (inactive); for `O=c1cc(CN2CCN(S(=O)(=O)/C=C/c3ccccc3)CC2)c2ccc(O)cc2o1` it is 21% (active).
The value for `CCOC(=O)C1(Cc2ccccc2C)CCCN(C(=O)c2ccc(COC)o2)C1` (stereo not drawn) was -3.09% (inactive); that for `O=[N+]([O-])c1ncc(Br)cc1Nc1ccccc1` was 6.49% (inactive); that for `CC(=O)Nc1ccc(NC(=O)CS(=O)(=O)c2cn(CC(=O)N3CCCCC3)c3ccccc23)cc1` was -0.901% (inactive).
The value for `COC(=O)c1ccc(C(=O)OC)c(NC(=S)N2CCN(c3cc(Cl)ccc3C)CC2)c1` was 6.93% (inactive); that for `CCOC(=O)c1c(NC(=O)NC(C)(C)C)sc2c1CCN(C)C2` was 12% (inactive).
Consider `CCc1noc(C)c1C(=O)NNC(=O)c1ccc(F)cc1`, for which the inhibition is 3.18% (inactive).
As for `O=C(Nc1cccc2ncccc12)C(Cl)(Cl)Cl`, the inhibition was -1.34% (inactive).
The value for `CCOc1cc2ccccc2cc1C(=O)Nc1ccccn1` was 3.29% (inactive); that for `COc1ccc(C2CC(c3cccs3)=NN2c2ccc(F)cc2)cc1OC` (stereo not drawn) was 53.2% (active).
The figure for `COc1ccccc1CCC(=O)OCC(=O)N1CCN(S(=O)(=O)c2ccc(C)cc2C)CC1` is -0.0627% (inactive); for `CCS(=O)(=O)c1ccc(-c2cccc(NC(=O)c3ccc(Br)o3)c2)nn1` it is 2.1% (inactive).
The figure for `Cc1ccsc1C1C(C#N)=C(N)OC2=C1C(=O)CC(C)(C)C2` (stereo not drawn) is -0.947% (inactive); for `COc1ccc2oc(C(=O)N(CC(C)C)C3CCS(=O)(=O)C3)c(C)c2c1` (stereo not drawn) it is -2.12% (inactive).
As for `O=C(CCC1CCCN(C(=O)c2ccc(F)c(F)c2)C1)N1CCN(c2ccccn2)CC1` (stereo not drawn), the inhibition was 2.85% (inactive).
The figure for `N#Cc1c(C(F)(F)F)cc(-c2ccccc2)nc1SCC(=O)N1CCOCC1` is 3.19% (inactive); for `O=C(CSC(=S)N1CCCCC1)c1c(F)cccc1F` it is 18.8% (active).
The value for `O=C(COC(=O)CNS(=O)(=O)c1ccc(F)c(F)c1F)NC1CCCC1` was -1.07% (inactive).
Regarding `CCCN1CC=C2C(C#N)=C(N)C(C#N)(C#N)C(c3cc(OC)ccc3OC)C2C1` (stereo not drawn), the inhibition is 36.6% (active).
With `CSCCC(NC(=O)c1ccco1)C(=O)Nc1cc(C)ccn1` (stereo not drawn), the inhibition was -2.09% (inactive).
The value for `COc1ccc(-c2csc3ncnc(N4CCN(S(=O)(=O)c5cccc(F)c5)CC4)c23)cc1` was -3.81% (inactive); that for `Cc1ccc(OCC(=O)Oc2ccccc2[N+](=O)[O-])cc1` was 0.472% (inactive); that for `CN(C)c1ccc(/C=N/Nc2cc(N3CCOCC3)nc(N3CCOCC3)n2)cc1` was 25.8% (active).
The value for `CC(C)N(C(=O)Cn1cc(S(=O)(=O)CC(=O)N2CCOCC2)c2ccccc21)C(C)C` was 2.93% (inactive); that for `COc1cccc(COC(=O)C2CCN(S(=O)(=O)c3ccc(Cl)cc3)CC2)c1OC` was 3.92% (inactive).
Consider `CN(C(=O)c1cc2c(=O)n3ccccc3nc2s1)C1CCCCC1`, for which the inhibition was 2.4% (inactive).
The figure for `CC1CC(C)(C)CC2(C1)NC(=O)N(CC(=O)Nc1nccs1)C2=O` (stereo not drawn) is -1.02% (inactive).
